Bioassay records: PubChem, Buhrlage Lab, Dana-Farber Cancer Institute and Novartis Institutes for BioMedical Research (Cambridge, Mass)
Only some compounds are listed: those with a hit (about 7% of all), similar ones and a draw of the others.
USP28 inh = inhibitors of human USP28 deubiquitinase. Ubiquitin carboxyl-terminal hydrolase 28 (Homo sapiens), Q96RU2. purified USP28, Ub-rhodamine cleavage fluorescence, 30 min. inhibition, % at 25 µM. 3% of 47,000 active. AID 1645857, 2021
USP30 block = inhibitors of human USP30 deubiquitinase | Ubiquitin carboxyl-terminal hydrolase 30 (Homo sapiens), Q70CQ3 | purified USP30, Ub-rhodamine cleavage fluorescence | inhibition, % at 25 µM | 5.3% of 47,000 active | AID 1645860, 2021
Target sequence (Q70CQ3 whole entry, looked up): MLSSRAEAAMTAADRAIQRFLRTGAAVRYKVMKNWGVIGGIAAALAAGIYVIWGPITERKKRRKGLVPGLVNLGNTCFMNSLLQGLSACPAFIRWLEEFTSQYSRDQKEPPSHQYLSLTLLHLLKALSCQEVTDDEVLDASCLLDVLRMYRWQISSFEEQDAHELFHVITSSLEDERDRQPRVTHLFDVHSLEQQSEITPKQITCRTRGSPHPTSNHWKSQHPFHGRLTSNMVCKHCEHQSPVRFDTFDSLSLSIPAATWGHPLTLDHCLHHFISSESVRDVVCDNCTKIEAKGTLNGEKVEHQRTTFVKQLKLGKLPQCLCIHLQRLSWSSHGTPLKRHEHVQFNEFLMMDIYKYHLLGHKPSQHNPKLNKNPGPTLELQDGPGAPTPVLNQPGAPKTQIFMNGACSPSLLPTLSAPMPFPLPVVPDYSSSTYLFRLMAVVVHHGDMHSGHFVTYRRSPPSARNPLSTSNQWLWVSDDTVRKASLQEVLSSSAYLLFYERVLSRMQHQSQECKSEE
Hits are given with their value; – = inactive. Cut-off read from the data, not from the text of the source: active = inhibition above about 30%; inactive = the rest.

SMILES | USP28 inh | USP30 block
Clc1ccccc1Cn1c(C2CCCO2)nc2ccccc21 (stereo not given) | – | 31
O=C(NCc1ccc(Cl)cc1)c1cnc(-c2ccccc2)nc1-c1ccccc1 | – | –
COc1cccc(-c2noc(NCCCN3CCC(C)CC3)n2)c1 | – | –
CCc1csc(-c2cn(CC(=O)Nc3ccc(C)c(C)c3)cn2)n1 | – | –
O=C(NC1CCCCC1)c1cccc(COc2ccc3c(c2)CCC3)c1 | – | –
COCCNc1ncnc2c1sc1nc(C(C)C)c3c(c12)CCC3 | – | –
Cc1ccc(COc2cc(C(=O)NC(C)C)c3ccccc3n2)cc1 | – | 35
COc1ccc(NC(=O)C(C)n2nc(-c3ccccc3)c3cc(Cl)ccc32)cc1 (stereo not given) | – | –
CCOc1ccc(N(CC(=O)NC2CCCCC2)C(=O)CCC(=O)Nc2ccccn2)cc1 | – | –
COc1ccc(S(=O)(=O)Nc2nc3ccccc3nc2NCc2ccccc2)cc1 | – | –
COc1ccc(Cn2c(=O)sc3ccccc3c2=O)cc1 | 44 | –
COc1ccc(NS(=O)(=O)c2ccc3c(c2)NC(=O)CC(C)S3)cc1Cl (stereo not given) | – | –
Cc1ccc(NC(=O)C2C3C=CC4(O3)C2C(=O)N(CCc2ccccc2)C4C(=O)NC2CCCCC2)cc1C (stereo not given) | – | –
O=C(Nc1ccccc1Cl)N1CCN(Cc2nnnn2-c2ccc(F)cc2)CC1 | – | –
Cc1ccc(NC(=O)CNC(=O)c2cc3ccccc3o2)cc1F | – | –
O=C(Cn1c(=O)n(CC2CCC(C(=O)NC3CCCC3)CC2)c(=O)c2ccccc21)NCc1ccco1 (stereo not given) | 50 | 39
CC1CCN(c2ncnc3c2cnn3CC(=O)NCc2cccnc2)CC1 | – | –
Cc1nc(-c2cccc(NC(=O)c3ccccc3F)c2)no1 | – | –
Cc1cccc(-n2cnc(C(=O)NCc3ccc(F)cc3)c2)n1 | – | 35.5
Cc1ccccc1CNC(=O)C1CCCN1c1nnc(N2CCCC2=O)s1 (stereo not given) | – | –
Cc1cc(=O)oc2cc(OCC(=O)NCc3ccncc3)ccc12 | – | –
Cc1cc(=O)n(CC(=O)N2CCCCC2)c2c1c(C)nn2-c1ccccc1 | – | –
CN(Cc1ccccc1)C(=O)CCS(=O)(=O)c1cc2c(cc1Br)CCN2C(=O)C1CC1 | – | –
Cc1cc(C)n(-c2ccc(C(=O)NCc3ccc(F)cc3)cn2)n1 | 33.6 | 68.5
N#Cc1ccc(NC(=O)CCC(=O)N(c2ccccc2)c2ccccc2)cc1 | – | –
SMILES | USP28 inh | USP30 block
O=C(NCCCS(=O)(=O)N1CCN(c2ccccc2)CC1)c1ccc(F)cc1 | – | –
Cc1cccc2[nH]c(C(=O)N3CCn4c(nnc4C4CCCN(C)C4)C3)cc12 (stereo not given) | – | –
O=C(CCc1nc(CSc2nnc(-c3ccncc3)o2)no1)Nc1ccccc1 | – | –
Cc1ccccc1NC(=O)C(Sc1ccc(NC(=O)c2ccccc2C(=O)O)cc1)c1ccccc1 (stereo not given) | – | –
Cc1nnc(-c2coc(S(=O)(=O)N3CCCC(C)C3)c2)o1 (stereo not given) | – | –
CCc1ccc(NC(=O)CSc2ccc(N3CCC(C(=O)NC4CC4)CC3)nn2)cc1 | 67 | 62
CC1C(=O)Nc2ccccc21 (stereo not given) | – | –
CC(C)(C)c1ccc(Oc2coc3cc(OCC(=O)O)ccc3c2=O)cc1 | – | –
CC(OC(=O)CNS(=O)(=O)c1ccc2ccccc2c1)C(=O)Nc1ccc(Cl)cc1Cl (stereo not given) | – | 46
CCc1ccc(NC(=O)CCc2nc3cccnc3n2Cc2ccccc2)cc1 | 57 | 79
COc1ccc(-c2nc(C)c(C(=O)NCCc3ccc(S(N)(=O)=O)cc3)s2)cc1 | – | –
O=C(OCc1c(F)cccc1Cl)c1c2c(nc3ccccc13)CCC2 | 34 | –
O=C(NCc1ccc2c(c1)OCO2)c1cc([N+](=O)[O-])ccc1N1CCCCC1 | – | 32.9
COc1ccc(C2CC(=O)Nc3n[nH]c(-c4ccccc4)c32)cc1OC (stereo not given) | – | 70
CC1=CC(=O)C(C2=C(O)C(=O)C(C)=CC2=O)=C(O)C1=O | 45.7 | –
Cc1noc(C2CN(C(=O)Nc3ccc4c(c3)CCC4)CC23CCOCC3)n1 (stereo not given) | – | –
O=C(CSc1ccc(N2CCOCC2)nn1)Nc1ccc(Cl)cc1 | – | –
CN(C)C(=O)N1CCn2c(nnc2C2CCCN2)C1 (stereo not given) | – | –
COc1ccc(CCNC(=O)CCCn2c(=O)c3ccccc3n(Cc3ccccc3F)c2=O)cc1OC | – | –
CCn1c(CC(=O)Nc2cc(C)ccc2C)nnc1SCC(=O)N1CCOCC1 | – | –
COc1ccc(-c2cc3nc([C@@H](C)NC(=O)c4ccc5c(c4)OCO5)nn3cn2)cc1 | 64 | 85
Cc1cccc(NC(=O)CCNc2cc(C)nc3nc(-c4cccnc4)nn23)c1 | – | –
COc1ccc(/C=C(\NC(=O)c2ccc(Br)cc2)C(=O)NCCc2c(C)[nH]c3ccccc23)cc1 | – | 34
O=C(CNC(=O)c1cc2ccccc2o1)Nc1ccc2c(c1)OCCO2 | 56 | –
Cc1ccc(N(C(=O)CCCC(=O)Nc2ccccn2)C(C(=O)NC2CCCC2)c2ccc(F)cc2)cc1C (stereo not given) | – | 38
SMILES | USP28 inh | USP30 block
COc1cc2cc(Oc3ccc4ccc(=O)oc4c3)c(=O)oc2cc1O | – | 34.2
O=C(COc1ccc(N2CC(C(=O)NCc3ccc4c(c3)OCO4)CC2=O)cc1)Nc1ccc(Cl)cc1 (stereo not given) | – | –
CCCCOC(=O)c1cc(Nc2nc3ccccc3nc2-n2nc(C)cc2C)ccc1Cl | – | –
CCc1nc2c(NC(=O)NCc3ccc(OC)cc3)cccn2n1 | – | –
CCc1ccccc1NC(=O)CCN1C(=O)c2cccnc2Sc2ccccc21 | – | –
Cc1cccc(C2CCCN2C(=O)c2cnn3cc(Br)cnc23)c1 (stereo not given) | – | –
c1ccc(-c2cn(-c3ccccc3)c3ncnc(NC4CC4)c23)cc1 | 35 | –
Cc1cccc(NC(=O)Cn2c(=O)n(CC(=O)NCCc3ccccc3)c(=O)c3ccccc32)c1C | – | 48
O=c1[nH]c2nc(NC3CC3)ncc2c(=O)n1C1CCCC1 | – | –
Cn1nc(-c2nc(C3CC3)no2)c2c1CCN(C(=O)C1(c3ccccc3)CC1)C2 | – | –
O=C(C1CCCC1)N1CCC(c2nc3c(nnn3Cc3cccc(Cl)c3)c(=O)[nH]2)CC1 | – | –
CN1CCN(C2(CNC(=O)Cc3ccc(Cl)cc3)CCCCC2)CC1 | – | –
CCc1ccc(Nc2cc(C(=O)NC3CCCC3)c3ccccc3n2)cc1 | – | –
c1cncc(-c2cnc3sc(NC4CCCCC4)nn23)c1 | – | –
COc1ccc(C2=C(NCCc3ccc(S(N)(=O)=O)cc3)c3ccccc3C2=O)cc1 | 30.6 | 49.4
CC(C)(C)c1ccc(C(=O)N2CCC(C(=O)N3CCN(c4ccccc4F)CC3)CC2)cc1 | – | –
Cc1cccc(NS(=O)(=O)c2cc(C(=O)N3CCCC3)n(C)c2C)c1C | – | –
CCOc1ncccc1C(=O)Nc1ccnn1Cc1sccc1C | – | –
Cc1ccccc1OCC(=O)N1CCN(S(=O)(=O)c2ccc3c(c2)OCCCO3)CC1 | – | 38
Cc1ccc(C)c(NC(=O)CCc2c(C)nn(-c3cc(N4CCCC4)ncn3)c2C)c1 | – | –
